Drawing on PubChem BioAssay AID2132 (NMMLSC, 2009), this text covers inhibition for 2 compounds.

The nature of this assay: inhibition of 26S proteasome fluorogenic peptide cleavage, counter-screen for 26S proteasome disassembly project, biochemical, fluorogenic peptides, secondary (AID 2132). The following applies: yeast 26S proteasome, fluorogenic peptide cleavage rate; with Ac-RLR-amc; at 100 µM; hits give high values. Background: A counterscreen serves to expose hits that act by an unwanted route or on another target.

Unmarked numbers belong to inactive results.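 The calls were made as follows: active = inhibition above 20%; inactive = the rest.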 Peptide text beside a SMILES is read from it. * marks the point of attachment. Cbz = O=C(OCc1ccccc1)*

By inhibition is commonly meant the percentage by which the read-out fell short of the control. For the compound `CC(C)C[C@@H](C=O)NC(=O)[C@H](CC(C)C)NC(=O)[C@H](CC(C)C)NC(=O)OCc1ccccc1` (Cbz-Leu-Leu-Leu-aldehyde), the inhibition is 5%.
On to `CC(=O)N1C(=O)C(=C2C=C(C)OC(C)=C2)c2ccccc21`, for which the inhibition was 20%.
